Most compounds without a hit are left out; they make up all but 2.8% or so of the library.
Platelet DG rel = modulates dense granule release in human platelets. human platelet-rich plasma, SFLLRN dense granule ATP release, luminescence. inhibition, %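 (compounds screened at 7.5 µM in platelet-rich plasma)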. hit rate 0.22% among 300,000. AID 1663;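 active = mean replicate score, as percent of positive control, at or above 50; inconclusive = mean below 50 but at least one replicate at or above 50; inactive = mean and every replicate below 50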
SENP6 inh = inhibitors of human SENP6 protease; Q9GZR1; Recombinant SENP6 catalytic domain, aminoluciferin luminescence; inhibition, % at 10 µM; hit rate 1.8% among 330,000; AID 2599;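 active = inhibition above about 50% at the single tested dose, limit read from the data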
SENP8 block-1 = blocks the human protease SENP8; hit rate 1.2% among 330,000; Q96LD8; inhibition, % at 10 µM; AID 2540; purified SENP8, Z-RLRGG-aminoluciferin cleavage, luminescence; in the data active = inhibition above about 50%
Target sequence (Q96LD8 whole entry, looked up): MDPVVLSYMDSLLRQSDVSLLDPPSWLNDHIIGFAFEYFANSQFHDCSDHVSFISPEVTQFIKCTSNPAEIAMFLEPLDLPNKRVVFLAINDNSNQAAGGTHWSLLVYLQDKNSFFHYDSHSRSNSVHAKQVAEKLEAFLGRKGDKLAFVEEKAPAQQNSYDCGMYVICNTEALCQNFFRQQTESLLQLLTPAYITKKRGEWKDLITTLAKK
SENP7 inh = SENP7 protease inhibition; inhibition, % at 5 µM; recombinant SENP7, Z-RLRGG-aminoluciferin luminescence, 40 min; Q9BQF6; hit rate 1.5% among 330,000;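 active = inhibition above about 50% at the single test dose, limit read from the data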
HSP90 refold inh = blocks HSP90-mediated luciferase refolding in reticulocyte lysate; inhibition, % at 5.6 µM; AID 1789; hit rate 0.91% among 290,000; Rabbit reticulocyte lysate, luciferase refolding luminescence, 3 h;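 active = inhibition above the screen-wide mean plus 3 SD, computed separately per campaign, cut at about 16% in these data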;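 also: inhibitors lower the luminescence because luciferase stays unfolded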
SENP8 block-2 = blocks human SENP8 cleavage of Nedd8 substrate; Q96LD8; recombinant SENP8, Nedd8 substrate fluorescence; inhibition, % at 20 µM; hit rate 0.64% among 360,000; in the data active = inhibition mostly above about 40%, no sharp cut-off; inactive = mostly below about 27%
SENP8 confirm = confirmation of human SENP8 protease inhibitors | shares compounds with SENP7 inh | Recombinant SENP8, Z-RLRGG-aminoluciferin luminescence, 60 min | inhibition, % at 12.5 µM | hit rate 40% among 6,200 | AID 488912;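 active = mean inhibition across replicates above about 50%, limit read from the data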
SENP6 confirm = confirmation of human SENP6 protease inhibitors | shares compounds with SENP7 inh | recombinant SENP6, Z-RLRGG-aminoluciferin luminescence | inhibition, % at 12.5 µM | AID 488915 | hit rate 58% among 6,200
SENP7 conf = confirmation of human SENP7 protease inhibitors | shares compounds with SENP7 inh | recombinant SENP7, Z-RLRGG-aminoluciferin luminescence, 40 min | inhibition, % at 12.5 µM | hit rate 69% among 6,200 | AID 488917
Casp3 select = caspase-3 inhibition (SENP selectivity assay); shares compounds with SENP7 inh; purified caspase-3, Z-DEVD-aminoluciferin luminescence, 60 min; inhibition, % at 12.5 µM; hit rate 60% among 6,200;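 active = mean inhibition above about 50%, limit read from the data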
Target sequence (P42574 28-227 limits assumed): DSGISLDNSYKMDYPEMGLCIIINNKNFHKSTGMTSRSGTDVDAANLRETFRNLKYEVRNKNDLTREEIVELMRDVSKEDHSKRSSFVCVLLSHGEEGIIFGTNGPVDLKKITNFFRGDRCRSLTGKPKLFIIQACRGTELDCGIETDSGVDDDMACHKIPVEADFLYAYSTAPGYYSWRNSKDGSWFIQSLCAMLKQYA
SENP luc ctr = luminescence interference (SENP counter-screen) | AID 488919 | inhibition, % at 12.5 µM | shares compounds with SENP7 inh | hit rate 39% among 6,200 | Pre-incubated SENP8/Z-RLRGG-aminoluciferin, luciferase luminescence interference;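 active = mean inhibition above about 50% when retested at one dose, limit read from the data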
Large screens that a line does not name were inactive (follow-up assays come after a bar, where shown).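 The calls were made as follows, unless noted: active = mean inhibition above about 50% in the one-dose retest (limit read from the data); inactive = the rest.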

CCOc1ccc2oc(C(=O)Nc3ccc4c(c3)OCO4)c(C)c2c1	SENP6 inh 72.5, SENP8 block-1 65.3, SENP7 inh 62.5 | SENP8 confirm 63.0 | SENP6 confirm inactive | SENP7 conf 85.7 | Casp3 select 53.3 | SENP luc ctr inactive
CCCCc1ccc(NC(=S)NCc2cccc(OC)c2)cc1	none
CCOC(=O)Cc1csc(N/N=C\c2ccccc2OC)n1	SENP6 inh 68 | SENP8 confirm 58 | SENP6 confirm 54 | SENP7 conf 79 | Casp3 select inactive | SENP luc ctr 55
CN(Cc1ccccc1)C(=O)c1ccc(Cc2cn(C)c3ccccc23)nc1	none (no result: Platelet DG rel, SENP6 inh, SENP8 block-1, SENP7 inh, HSP90 refold inh)
O=C(CCN=C1NS(=O)(=O)c2ccccc21)OCc1nnc(-c2ccc([N+](=O)[O-])cc2)o1	none (no result: Platelet DG rel, HSP90 refold inh)
O=[N+]([O-])c1ccccc1NCCNS(=O)(=O)c1ccc(Cl)cc1	none
COc1ccc(-n2nc(C(=O)NCC(=O)N3CCC(C)CC3)c3ccccc3c2=O)c(OC)c1	none
COc1cccc(-c2nnc(-c3ccc(C)o3)o2)c1	SENP7 inh 56 | SENP8 confirm 62 | SENP6 confirm 64 | SENP7 conf 89 | Casp3 select 82 | SENP luc ctr 74
CCOC(=O)C1CCN(C(=O)CCCn2nc(C)c3c(C)n(-c4ccc(C)cc4)nc3c2=O)CC1	none
COCCOC(=O)c1c(N)n(CCCN2CCOCC2)c2nc3ccccc3nc12	none
COc1ccc(/C=C(/NC(=O)c2ccco2)C(=O)Nc2ccc(C(=O)O)cc2)cc1	none
CCC(C)(C)NC(=S)Nc1ccc(-c2nc3ccc(C)cc3s2)cc1	none
N#C/C(=C\c1ccco1)c1nc2ccccc2s1	SENP6 inh 89, SENP8 block-1 87, SENP7 inh 88 | SENP8 confirm 88 | SENP6 confirm 91 | SENP7 conf 97 | Casp3 select 84 | SENP luc ctr inactive
Cc1cccnc1NC(=S)NC(=O)c1oc2ccccc2c1C	SENP6 inh 78.9 | SENP8 confirm inactive | SENP6 confirm inactive | SENP7 conf inactive | Casp3 select inactive | SENP luc ctr inactive
COc1ccc2oc(=O)c(C(=O)Nc3cccc(C)c3)cc2c1	none
Cc1nc2nc(-c3cccs3)[nH]c2cc1Br	SENP6 inh 91.0, SENP8 block-1 90.1, SENP7 inh 89.9 (no result: HSP90 refold inh) | SENP8 confirm 92.1 | SENP6 confirm 92.0 | SENP7 conf 98.9 | Casp3 select 92.7 | SENP luc ctr inactive
O=C(Nc1ccc2c(c1)OCCO2)c1ccco1	SENP7 inh 54 | SENP8 confirm inactive | SENP6 confirm inactive | SENP7 conf 75 | Casp3 select 80 | SENP luc ctr 53
Brc1ccc(OCc2nc3ccccc3[nH]2)cc1	SENP6 inh 62, SENP8 block-1 56, SENP7 inh 66 (no result: Platelet DG rel) | SENP8 confirm inactive | SENP6 confirm inactive | SENP7 conf 85 | Casp3 select 58 | SENP luc ctr inactive
Cc1nc(=O)c(-c2ccccc2)c(C)n1-c1cccc(/C=C/C(=O)O)c1	none
Cc1ccc(Nc2nc3ccccc3o2)cc1F	SENP6 inh 88.4, SENP8 block-1 77.5, SENP7 inh 86.9 (no result: Platelet DG rel) | SENP8 confirm 56.8 | SENP6 confirm 80.9 | SENP7 conf 98.0 | Casp3 select 75.2 | SENP luc ctr inactive
CCOc1ccc2nc(SC3CC(=O)N(c4ccc(C)cc4)C3=O)sc2c1 (stereo unspecified)	none
O=Cc1cc(N=Nc2ccccc2Cl)ccc1O	none
CC(C)COc1ccc(-c2nnc(-c3ccco3)o2)cc1	SENP6 inh 94.2, SENP8 block-1 59.0, SENP7 inh 94.2 | SENP8 confirm inactive | SENP6 confirm 73.5 | SENP7 conf 62.5 | Casp3 select 63.9 | SENP luc ctr inactive
COc1ccc(N/C=C\C(=O)c2ccc3ccccc3c2)cc1	none
O=c1c2cc(-c3ccccc3)sc2nc2n1CCC2	SENP6 inh 75, SENP8 block-1 69, SENP7 inh 72 (no result: SENP8 block-2) | SENP8 confirm inactive | SENP6 confirm 69 | SENP7 conf 92 | Casp3 select inactive | SENP luc ctr inactive
O=C(O)c1ccc(-c2nc(-c3ccc(Cl)c(Cl)c3)cs2)cc1	SENP6 inh 86, SENP8 block-1 74, SENP7 inh 79 | SENP8 confirm 90 | SENP6 confirm 92 | SENP7 conf 94 | Casp3 select 72 | SENP luc ctr 68
c1ccc2cc(OCc3nc4ccccc4[nH]3)ccc2c1	SENP6 inh 87, SENP8 block-1 80, SENP7 inh 77 | SENP8 confirm inactive | SENP6 confirm 68 | SENP7 conf 95 | Casp3 select 66 | SENP luc ctr inactive
CC(C)c1nnc(NC(=O)CCC(=O)Nc2ccc3cn[nH]c3c2)s1	none
CN(Cc1ccccc1)C(=O)C1(C)CCN1C(=O)Cc1ccc(Cl)cc1Cl (stereo unspecified)	none (no result: Platelet DG rel, SENP6 inh, SENP8 block-1, SENP7 inh, HSP90 refold inh)
COc1ccccc1-c1cc2nc(-c3ccccc3)cc(N3CCN(C(=O)c4ccoc4)CC3)n2n1	none (no result: Platelet DG rel, SENP6 inh, SENP8 block-1, SENP7 inh, HSP90 refold inh)
Cc1cccc(-n2ncc3c(N4CCC(C)CC4)ncnc32)c1	SENP6 inh 61, SENP8 block-1 54 | SENP8 confirm 60 | SENP6 confirm 59 | SENP7 conf 83 | Casp3 select inactive | SENP luc ctr inactive
COc1ccccc1NC(=O)CSc1nnc(C)s1	none
O=C(c1ccc(Cl)cc1)c1coc2ccc(O)cc12	SENP6 inh 86, SENP8 block-1 78, SENP7 inh 77 | SENP8 confirm inactive | SENP6 confirm 88 | SENP7 conf 99 | Casp3 select 73 | SENP luc ctr inactive
O=C1CCC(=O)N1c1ccc(CSc2nc3ccccc3[nH]2)cc1	none
COc1ccc(Nc2nc3ccccc3s2)cc1	SENP6 inh 74.6, SENP8 block-1 61.7, SENP7 inh 68.9 | SENP8 confirm 66.5 | SENP6 confirm 65.7 | SENP7 conf 88.7 | Casp3 select 50.3 | SENP luc ctr inactive
O=C(CCNS(=O)(=O)c1ccc(F)cc1)N1CCN(c2ncccn2)CC1	none (no result: Platelet DG rel, SENP6 inh, SENP8 block-1, SENP7 inh, HSP90 refold inh)
Nc1[nH]n(-c2ccccc2)c(=O)c1N=Nc1ccccc1[N+](=O)[O-]	SENP7 inh 61.4 | SENP8 confirm inactive | SENP6 confirm inactive | SENP7 conf inactive | Casp3 select inactive | SENP luc ctr inactive
Oc1[nH]c2ccccc2c1N=Nc1cccc(Cl)c1	SENP7 inh 64 | SENP8 confirm inactive | SENP6 confirm inactive | SENP7 conf inactive | Casp3 select inactive | SENP luc ctr inactive

Source: PubChem (several laboratories)
